Results as given in the supplement of paper PMC6555819.

Legend:
Test in all cases: PBM binding z-score (relative to random genomic background probes); higher = stronger binding; sequences stand for … in GC…GCGATTGACAGCGTAGAATGAAGG
[1] = system: RARb homodimer (NR concentration 270 nM)
How it was run: (§1)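 Probes were double-stranded and carried 34-nt variable regions with direct-repeat seeds, single-nucleotide variants, half-site ablations and random human genomic background sequences, printed on custom Agilent 4×180K protein-binding microarrays. Arrays were incubated 1 h with ligand-free nuclear receptor dimers in PBS pH 7.4, 2% milk, 0.02% Triton X-100, 1 mM DTT, 0.2 mg/mL BSA and 0.4 mg/ml salmon testes DNA. Antibodies against each partner (one per run) detected binding, and scanned fluorescence was regression-normalized. Binding z-scores use the random background probes as reference.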

[2] = system: RARg:RXRa (NR concentration 270 nM, RXRa partner concentration 90 nM)
How it was run: as §1

[3] = system: RARg homodimer (NR concentration 270 nM)
How it was run: as §1

[4] = system: RXRa DBDmut IVT, anti-RXR (DBD mutation: RXRa K156A/R161A, NR concentration 90 nM)
How it was run: as §1

[5] = system: RXRa homodimer (NR concentration 180 nM)
How it was run: as §1

[6] = system: THRa:RXRa (NR concentration 90 nM, RXRa partner concentration 90 nM)
How it was run: as §1

[7] = system: THRa homodimer (NR concentration 90 nM)
How it was run: as §1

[8] = system: VDR homodimer (NR concentration 270 nM)
How it was run: as §1

Sequence | PBM binding z-score [1] | PBM binding z-score [2] | PBM binding z-score [3] | PBM binding z-score [4] | PBM binding z-score [5] | PBM binding z-score [6] | PBM binding z-score [7] | PBM binding z-score [8]
AGAATGAGGTTACCAAAGAGCAGGGAAACGCTTG | 0.563 | 1.8 | 1.43 | 0.987 | 2.24 | 2.73 | 0.573 | 0.0969
CCTCGGAGGACAGAAGGTCAGAGATGTCCGCTTT | 3.39 | 3.26 | 3.21 | -0.0318 | 1.74 | 2.05 | -0.116 | 0.382
TCTCGCAGGACACGAAGGTCAGAGCTTTCCAGAG | 3.18 | 2.44 | 2.34 | 0.886 | 1.96 | 2.4 | 0.377 | 0.357
ACTATTAGTTGCGACGAGGGCAACCGATAGGTTG | 0.942 | 0.259 | 0.489 | 0.4 | 0.472 | 1.09 | 0.3 | 0.643
TAGCCTAGGGCATTGGGCCAGTATAGTACGCATC | 0.542 | 0.434 | 1.21 | -0.706 | 0.0585 | -0.328 | -0.611 | -0.306
GCTATTAGTTGAAAGGGCAACGGAATGATTCTCG | 1.94 | 1.36 | 1.26 | 0.668 | 1.2 | 0.463 | -0.221 | 0.0426
CGTTCAAGGTCAGCAGGTCAGTGAAAGCGACGTG | 5.45 | 6.75 | 7.14 | 3.31 | 5.46 | 4.18 | 3.13 | 2.25
